In PubChem BioAssay AID750 (Sanford-Burnham Center for Chemical Genomics, 2007) one finds activation factor data, which are given here for 100 compounds.

Among all 86,000 compounds or so, about 140 (0.16%) were called active.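 How the source made its calls: active means activation factor of at least 2 for MT1-MMP transcription at 10 µM; inactive means the rest.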 Many of the other results were omitted from the sample, so actives are more common in it than they were.

The assay is described as follows: MT1-MMP promoter reporter activation – cell-based, luciferase luminescence, primary screen (AID 750). The note with it: HT1080 MT1-MMP promoter luciferase reporter, overnight, at 10 µM, hits give high values.
On to `CCCc1nnc(NC(=O)c2cccs2)s1`, for which the activation factor was 1.4 (inactive). As for `CCCCN(CC)CCNC(=O)c1[nH]c(C)c(C(C)=O)c1C`, the figure is 0.9 (inactive); as for `C=C(Cl)COC(=O)C1C2C=CC(C2)C1C(=O)O` (stereo not given), 1.1 (inactive). As for `CCOc1ccc(NC(=O)CCS(=O)(=O)c2ccc3c(c2)CCCN3C(=O)CC)cc1`, the figure is 1.1 (inactive); as for `CCOc1ccc(C(=O)NC(C(=O)NCc2ccccn2)C(C)C)cc1` (stereo not given), 1.3 (inactive).

For `CC(C)CC[n+]1ccn(C2=C([O-])c3ccccc3C(=O)/C2=N\S(=O)(=O)c2ccccc2)c1`, the activation factor is 0.8 (inactive). Regarding `Cn1c(C(=O)OC(C(=O)NC2CCCCC2)c2ccccn2)cc2sccc21` (stereo not given), the activation factor is 1.2 (inactive). As for `CCCCNC(=O)C1CCCN(S(=O)(=O)c2ccc(S(=O)(=O)NCC(C)C)cc2)C1` (stereo not given), the figure is 1.2 (inactive); as for `CC(C)CNC(=O)CC(c1ccccc1)c1c(O)ccc2ccccc12` (stereo not given), 1 (inactive); as for `Cc1ccc(S(=O)(=O)Nc2nc(C)cc(-n3nc(C)cc3C)n2)cc1`, 1 (inactive). As for `O=C(NCCSCc1ccccc1)c1ccc(Cl)c(S(=O)(=O)N2CCOCC2)c1`, the figure is 1.1 (inactive).

In the case of `CNC(=S)N1N=C(c2ccccc2)CC1c1ccc(Br)cc1` (stereo not given), the activation factor is 1.3 (inactive). As for `CSc1nc2nc3c(c(=O)n2[nH]1)CCC3`, the figure is 1.2 (inactive); as for `O=C(CCn1c(SCC(=O)c2ccccc2)nc2ccccc2c1=O)NCc1ccc(F)cc1`, 1.1 (inactive). As for `COc1cc(OC)cc(-c2cc3nc(C4CCN(C(=O)OC(C)(C)C)CC4)cc(=O)n3[nH]2)c1`, the figure is 1.1 (inactive). As for `C=C(C)CNC(=S)/N=c1\scc(C)n1CC`, the figure is 1.3 (inactive); as for `Cc1ccc(N(Cc2ccc(C(=O)Nc3ccccc3C(=O)NCc3ccco3)cc2)S(C)(=O)=O)cc1C`, 1.1 (inactive); as for `O=C1/C(=C\Nc2ccccc2)CCN1c1ncccn1`, 1.9 (inactive).

As for `S=C1NC(c2ccccc2)=NCN1c1ccc(Br)cc1`, the activation factor is 1.2 (inactive). As for `O=C(/C=C/c1ccc(Cl)cc1Cl)c1cccnc1`, the figure is 1 (inactive). As for `CCCCCCSc1nsc(N)n1`, the figure is 1.4 (inactive); as for `CN1CCN(C(=O)Cn2c(C(F)(F)F)nc3ccccc32)CC1`, 1.2 (inactive). As for `COC(=O)[C@@]1(Cc2ccccc2)C=C[C@@H](C)N1`, the figure is 1.2 (inactive). For the compound `COc1ccc(C2=NOC3(CC(=O)N(c4ccc(Cl)cc4)C3=O)C2)c(OC)c1` (stereo not given), the activation factor was 1 (inactive). As for `Cn1c(=N)n(CC(O)c2ccccc2)c2ccccc21` (stereo not given), the figure is 1.5 (inactive); as for `OC(COCCC12CC3CC(CC(C3)C1)C2)CN1CCCCC1` (stereo not given), 1.1 (inactive); as for `Cc1ccc(C(=O)N2CCCC2)c(F)c1F`, 1.2 (inactive). As for `COc1ccc(/C(O)=C2/C(=O)C(=O)N(CC3CCCO3)C2c2ccc(OC)c(OC)c2)cc1` (stereo not given), the figure is 1.3 (inactive); as for `COc1ccccc1NC(=O)CC(NCCN(C)C)C(=O)O` (stereo not given), 1 (inactive). As for `CC(C)CCSc1ncnc2c1oc1nc3c(cc12)COC(C)(C)C3`, the figure is 1.1 (inactive); as for `CN(C)S(=O)(=O)c1ccc(NC(=O)COC(=O)c2n[nH]c3ccccc23)cc1`, 1.3 (inactive); as for `Cc1ccc(/C=N/NC(=O)C2=NNC(c3ccccc3)(c3ccccc3)C2)c(O)c1`, 1.1 (inactive).

Take `CCCNC(=S)N1CCC(NC(=O)C23CC4CC(CC(C4)C2)C3)CC1`: the activation factor was 1.2 (inactive). As for `CCS(=O)(=O)Nc1ccc(C2=NN(S(=O)(=O)c3ccc(F)cc3)C(c3ccco3)C2)cc1` (stereo not given), the figure is 1.1 (inactive); as for `COc1ccc(C2C(C(C)=O)=C(O)C(=O)N2c2nccs2)cc1` (stereo not given), 1 (inactive); as for `CN(C)c1ccnc2sc3c(=O)n(-c4ccc(Cl)cc4)cnc3c12`, 1.5 (inactive). With `O=C(CCc1ccccc1)NCC#CC(O)c1ccc(Br)cc1` (stereo not given), the activation factor was 1.2 (inactive).

Turning to `CC/S(CC1CC1(Cl)Cl)=N\S(=O)(=O)c1ccc(C)cc1` (stereo not given), the activation factor is 1 (inactive). As for `CCC(C)(C(=O)NC1CCCCC1)N(C)C(=O)c1ccc2c(c1)OCO2` (stereo not given), the figure is 1 (inactive); as for `Cc1ccc(C2(C(F)(F)F)N=C3Sc4cc(C)cc(C)c4N3C(=O)N2)cc1` (stereo not given), 1.1 (inactive). For `Cc1ccc(OCC(=O)N2CCN(C(=O)c3cccnc3)CC2)cc1`, the activation factor was 1 (inactive).

Turning to `c1ccc2[nH]c(NCCN3CCOCC3)nc2c1`, the activation factor was 1.1 (inactive). As for `Cc1ccccc1-n1nc(C)c2cc(C(=O)NC3CC3)sc21`, the figure is 1.1 (inactive).

For the compound `Cc1cc(NC(=O)CSc2nnc(-c3ccc(Cl)s3)o2)no1`, the activation factor was 1.1 (inactive). With `Cc1ccc(S(=O)(=O)NCC(=O)N(CC(=O)NC(C)(C)C)Cc2cccs2)cc1`, the activation factor was 1.1 (inactive).

In the case of `CN(C)c1nc(N)nc(CSc2ccccn2)n1`, the activation factor is 1.1 (inactive). Consider `CC(C)OC(=O)CN1C(=O)C(=O)c2ccccc21`, for which the activation factor is 1.3 (inactive). As for `CC1CC(C)CN(CC(=O)N2c3ccccc3CCc3ccccc32)C1` (stereo not given), the figure is 1.1 (inactive). As for `O=C(NCc1ccc2c(c1)OCO2)C12CC3CC(CC(C3)C1)C2`, the figure is 1 (inactive); as for `CCOn1c(SC(C)C)nc2ccccc2c1=O`, 1.1 (inactive). As for `C=CCn1c(SCc2c(C)noc2C)nc2sc3c(c2c1=O)CCC(C)C3` (stereo not given), the figure is 0.6 (inactive); as for `C=C(C)C(=O)Nc1cccc(C(C)=O)c1`, 1.3 (inactive).

As for `CS(=O)(=O)N1CCN(c2cccc(Cl)n2)CC1`, the activation factor is 1.2 (inactive). As for `COc1ccc(-c2oc(/N=C/N3CCCC3)c(C#N)c2-c2ccc(OC)cc2)cc1`, the figure is 1.1 (inactive); as for `CC1CN(S(=O)(=O)c2ccccc2)C(C)CN1S(=O)(=O)c1ccccc1` (stereo not given), 1.3 (inactive); as for `N#Cc1ccc(C=NC(c2ccccc2)c2ccccc2)cc1`, 1.2 (inactive).

Take `CC(C)C[C@@H](N)c1nnc(SCC(=O)c2ccc(Cl)cc2)o1`: the activation factor was 1.1 (inactive). For `COc1ccc(CN(Cc2ccco2)S(=O)(=O)c2ccc(S(=O)(=O)N3CCCC3)cc2)cc1`, the activation factor was 1 (inactive). As for `Cc1noc(NS(=O)(=O)c2ccc(N/C=C/C(=O)c3ccccc3)cc2)c1C`, the figure is 1.3 (inactive); as for `O=C(CN1C(=O)C2C3C=CC(C3)C2C1=O)Nc1nc(-c2ccccn2)cs1` (stereo not given), 1.2 (inactive). As for `CC1(C(=O)NCCc2c[nH]c3ccccc23)C=CC2(CCCCC2)N1C(=O)c1ccccc1` (stereo not given), the figure is 1 (inactive). As for `COc1ccc(C2C(C(C)=O)=C(O)C(=O)N2Cc2cccnc2)cc1` (stereo not given), the figure is 1.2 (inactive); as for `Cc1cc(Oc2ccccc2)nc(N2CCOCC2)n1`, 1.1 (inactive).

In the case of `COc1ccc(CN(C(=O)CSc2nnc(-c3ccc(OC)c(OC)c3)o2)c2ccc(F)cc2)cc1`, the activation factor is 1.2 (inactive). As for `O=C(Nc1nnc(SCc2c(Cl)cccc2Cl)s1)C1CCCO1` (stereo not given), the figure is 1.2 (inactive). With `O=C1C2N=NN(CC(=O)N3N=C(c4cccc5ccccc45)CC3c3ccccc3)C2C(=O)N1c1ccccc1` (stereo not given), the activation factor was 1.2 (inactive). As for `Cc1nn(C)cc1CNC(=O)Nc1ccc(Cl)cc1`, the figure is 1.7 (inactive).

On to `CC1(C)Cc2cccc(OCC(N)=O)c2O1`, for which the activation factor is 1.2 (inactive). As for `CCCNC(=O)CN(Cc1ccccc1F)S(=O)(=O)c1ccc(C)cc1`, the figure is 1.3 (inactive).

For the compound `O=C(CN(c1ccccc1)S(=O)(=O)c1ccc(Cl)cc1)Nc1ccccc1C(=O)N1CCCC1`, the activation factor was 0.9 (inactive).

For `CCCCc1nc(NCCN)c(C#N)c2c1CSC(C)(C)C2`, the activation factor is 1.4 (inactive). As to `Cn1c(SCC(=O)NC2CCCCC2)nnc1-c1cc2ccccc2o1`, the activation factor is 1.4 (inactive). As to `COc1ccc(C(=O)Cc2cnn(-c3ccccc3)c2)c(O)c1`, the activation factor was 1.3 (inactive). Regarding `COc1ccc(C2=NOC3(CC(=O)N(c4ccc(C)cc4)C3=O)C2)cc1` (stereo not given), the activation factor is 1.2 (inactive).

As to `CC1CCN(C(=O)CN(c2ccc(Oc3ccccc3)cc2)S(C)(=O)=O)CC1`, the activation factor is 1 (inactive). Consider `O=C(Cc1ccc(-n2c(=O)[nH]c3ccccc3c2=O)cc1)N1CCN(c2cccc(Cl)c2)CC1`, for which the activation factor was 1 (inactive).

For `CCCCNS(=O)(=O)c1ccc(S(=O)(=O)n2cnc3ccccc32)cc1`, the activation factor is 1.1 (inactive). As for `CCOc1cc(NC(=O)c2cnccn2)c(OCC)cc1NC(=O)c1ccc(C)cc1`, the figure is 1.3 (inactive); as for `Cc1cc(NC(=O)CN2CCCC(C)C2)n(-c2nc3ccccc3s2)n1` (stereo not given), 1.2 (inactive); as for `O=C(O)CSCc1ccc(C(=O)O)o1`, 1.2 (inactive). For `COc1ccc(S(=O)(=O)Nc2ccc3oc(C)c(C(C)=O)c3c2)cc1`, the activation factor was 1.1 (inactive). With `Cc1ccc(OCCCC(=O)Nc2ccc(N3CCOCC3)cc2)cc1`, the activation factor is 1.1 (inactive). As for `COc1ccc(NC(=O)Cn2c(=O)n(Cc3ccco3)c(=O)c3ccccc32)cc1`, the figure is 1 (inactive); as for `COC(=O)C1CCN(CC(N)=O)CC1`, 1.1 (inactive). As for `O=C1CCCc2nn(-c3ccccc3)nc21`, the figure is 1.5 (inactive); as for `CCC(C)NC(=O)C1CCCN(C(=O)NC2CCCCC2)C1` (stereo not given), 1.2 (inactive); as for `Cc1ccc2c(c1)c1ncn(CCC3=CCCCC3)c(=O)c1n2C`, 1.3 (inactive).

As for `Cc1ccc2c(c1)c1ncnc(N3CCc4ccccc4C3)c1n2C`, the activation factor was 2 (active). As for `O=C(CC12CC3CC(CC(C3)C1)C2)Nc1ccc2c(c1)COC2=O`, the figure is 1 (inactive); as for `CCN1CCN(C(=O)c2cc3cc4ccc(OC)cc4nc3s2)CC1`, 1.3 (inactive); as for `CCOC(=O)C1=C(C)NC(=O)NC1c1ccccc1` (stereo not given), 1.1 (inactive). As for `CC(C)CCNC(=O)CC1C(=O)N(Cc2ccccc2)C(C)c2nc3ccccc3n21` (stereo not given), the figure is 1 (inactive); as for `O=C(NCCCN1CCCCC1)c1ccc2c(c1)NC(=O)C(N1CCOCC1)S2` (stereo not given), 1.1 (inactive).

For `CCn1nc(C)c(NC(=O)/C=C/c2ccc(OC)c(COc3ccc(Br)cc3)c2)c1C`, the activation factor is 0.9 (inactive). As for `CSc1nc(C)cc(SC(C(C)=O)C(=O)Nc2ccccc2)n1` (stereo not given), the figure is 1.1 (inactive); as for `Cc1ccc(CNC(=O)COc2ccc(S(=O)(=O)NC(C)C)cc2)cc1`, 1.1 (inactive); as for `OC(CN1C2=NCCCN2c2ccccc21)c1ccc(Br)cc1` (stereo not given), 1.2 (inactive). As for `COC(=O)CSc1nc2c(c(C3CC=CCC3)c1C#N)CCC2` (stereo not given), the figure is 1 (inactive); as for `O=C(N/N=C\c1cccc(Br)c1)c1ccccc1-n1cccc1`, 1.4 (inactive).

With `O=C(CN1CCN(C(=O)c2ccco2)CC1)Nc1ccc2c(c1)OCO2`, the activation factor was 1.4 (inactive).
